An excerpt weighted towards active compounds, which were near 1.1% of everything screened.
NR5A2 inv ag: LRH-1 (NR5A2) inverse agonists, primary screen, cell-based, luminescence, HEK293T, StAR-luciferase reporter; Nuclear receptor subfamily 5 group A member 2 (Homo sapiens), O00482; LRH-1 transfected, 24 h; inhibition, % at 3.6 µM; 0.13% of 360,000 active; AID 602396, 2012;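 active means inhibition above the mean inhibition of all tested compounds plus 3 SD, cut at about 73% in these data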;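 further: 0% = DMSO wells and 100% = reporter-only cells lacking LRH-1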
Target sequence (O00482 whole entry, looked up): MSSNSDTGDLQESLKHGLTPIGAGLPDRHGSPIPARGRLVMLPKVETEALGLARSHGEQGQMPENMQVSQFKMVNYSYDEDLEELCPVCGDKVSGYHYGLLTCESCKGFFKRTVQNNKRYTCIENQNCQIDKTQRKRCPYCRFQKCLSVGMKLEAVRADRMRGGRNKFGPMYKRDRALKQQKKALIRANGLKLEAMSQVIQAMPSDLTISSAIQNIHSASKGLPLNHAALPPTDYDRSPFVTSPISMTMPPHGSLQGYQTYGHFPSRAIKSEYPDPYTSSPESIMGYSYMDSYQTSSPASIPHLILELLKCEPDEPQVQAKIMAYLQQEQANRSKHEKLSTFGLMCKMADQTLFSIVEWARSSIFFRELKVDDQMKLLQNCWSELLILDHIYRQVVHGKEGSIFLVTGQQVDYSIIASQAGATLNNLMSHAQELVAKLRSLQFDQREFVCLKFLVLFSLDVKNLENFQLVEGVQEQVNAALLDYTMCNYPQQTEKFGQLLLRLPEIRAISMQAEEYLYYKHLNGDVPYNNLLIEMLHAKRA
SRC1 inh: SRC1 coactivator transcriptional activity inhibitors, primary screen, cell-based, luminescence; Nuclear receptor coactivator 1 (Homo sapiens), Q15788; HEK293 GAL4-SRC1 luciferase reporter; inhibition, % at 3.6 µM; 0.12% of 360,000 active; AID 588354, 2011;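 active means inhibition above the campaign mean plus 3 SD, with each screening campaign given its own cutoff, cut at about 60% in these data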;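 further: 0% = DMSO treated cells and 100% = gossypol at 36 µM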
NR2F2 inh: NR2F2 transcriptional activity inhibitors, primary screen, cell-based, luciferase reporter, HEK293T, luminescence; COUP transcription factor 2 (Homo sapiens), P24468; HEK293T NGFI-A luciferase reporter; inhibition, % at 8.6 µM; 0.7% of 370,000 active; AID 686940, 2013;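 active means inhibition above a per-plate cutoff, mean inhibition of test wells between control levels plus 3 SD, cut at about 38% in these data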;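 further: cells cotransfected with COUP-TFII expression vector driving the NGFI-A reporter; 0% = median of COUP-TF2 test wells and 100% = reporter-only cells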
NCOA3 inh: SRC3 coactivator transcriptional activity inhibitors, primary screen, cell-based, luminescence. HEK293 GAL4-SRC3 luciferase reporter. 0.17% of 360,000 active. inhibition, % at 3.6 µM;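 active means inhibition above a per-campaign cutoff, the mean of all compounds plus 3 SD, cut at about 60% in these data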;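 further: 0% = DMSO-treated cells and 100% = gossypol-treated cells at 36 µM; higher means less SRC3-driven luciferase light from the GAL4 reporter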
SRC2 inh: inhibition of GAL4-SRC2 driven luciferase reporter, primary screen, SRC2 inhibitor project, cell-based, luminescence. HEK293 GAL4-SRC2 luciferase reporter. inhibition, % at 9 µM. Nuclear receptor coactivator 2 (Homo sapiens), Q15596. 0.17% of 370,000 active;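 active means inhibition above the mean inhibition of all tested compounds plus 3 SD, set per campaign, cut at about 52% in these data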;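 further: 0% = DMSO treated cells and 100% = cells given Gossypol at 36 µM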
GalR3 antagonist: GalR3 antagonists in HEK293 cells, primary screen, cell-based, fluorescence readout; Galanin receptor type 3 (Homo sapiens), O60755; AID 651719, 2012; HEK293 GalR3-CNG cAMP membrane potential fluorescence; galR3 body fused to GalR1 C-terminus; inhibition, % at 3 µM; 0.44% of 360,000 active;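 active means inhibition above the screen-wide average plus 3 SD, cut at about 13% in these data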;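 further: forskolin and galanin both at EC90 stimulate the cells; cAMP rise reported by CNG channel membrane potential dye signal; 0% = forskolin plus galanin with DMSO and 100% = forskolin alone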
GalR3 conf: GalR3 antagonist hit confirmation, cell-based, fluorescence, triplicate. shares compounds with GalR3 antagonist. HEK293 GalR3 CNG cAMP biosensor, membrane potential fluorescence; galR3 fused to GalR1 carboxy tail; challenged with forskolin and galanin at EC90. inhibition, % at 3 µM. 59% of 1,600 active. AID 652245, 2013;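 active means inhibition above the primary screen's cutoff, the mean inhibition of all screened compounds plus 3 SD, cut at about 13% in these data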;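 further: 0% = forskolin plus galanin and 100% = forskolin alone with DMSO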
HEK-CNG parental: nonspecific cAMP agonists in parental HEK-CNG cells, counter-screen for GalR3 antagonist project, cell-based, fluorescence, high throughput | shares compounds with GalR3 antagonist | HEK293-CNG parental cells, cAMP membrane potential fluorescence; normalised: DMSO wells 0%, forskolin wells 100% | activation, % at 3 µM | 10% of 1,600 active | AID 652268, 2013; in the data active means activation above about 1.3%
The depositor's hits bear a star; · = not tested or not shown.

SMILES	NR5A2 inv ag	SRC1 inh	NR2F2 inh	NCOA3 inh	SRC2 inh	GalR3 antagonist	GalR3 conf	HEK-CNG parental
O=C(/C=C/c1ccncc1)c1ccc2c(c1)OCCO2	19	-2	-16	12	19	-1	·	·
COc1cccc(-n2c(C)c(C(C)=O)c(C(C)=O)c2C)c1	-4	-10	0	26	11	15*	4	0
CC(C)(C)C(c1nc2ccccc2[nH]1)n1c(-c2ccsc2)nc2ccccc21 (stereo not drawn)	-3	·	-10	·	7	-5	·	·
COc1ccc(CC2(CO)CCN(Cc3cccc(OC)c3OC)CC2)cc1	-6	13	-23	9	-9	26*	2	2.1*
CC(C)(C)OC(=O)C1[C@H](O)C=CC[C@H]1S(=O)c1ccccc1 (stereo partly drawn)	·	·	-20	·	·	·	·	·
CCOC(=O)c1cc(-c2ccc(C#N)cc2)nc2c1c(C)nn2CCC#N	-6	-1	0	-12	11	22*	2	1.7*
CCCCCCC(=O)N(O)C1CC(=O)N(Cc2ccccc2)C1=O (stereo not drawn)	12	2	29	8	9	-4	·	·
CCCCCCNS(=O)(=O)c1ccc(NC(=O)C2CCCO2)cc1 (stereo not drawn)	17	12	-6	19	8	15*	26*	0
Clc1cccc(CNCCNCc2cccc(Cl)c2)c1	0	13	-11	9	-1	22*	12	2.5*
CC(C)(C)N1Cc2nnn(CC3CCCCC3)c2-c2ccccc2S1(=O)=O	·	·	-4	·	13	·	·	·
Cc1cc(C)c2cc(C=O)c(Cl)nc2c1	10	-15	-23	-26	3	15*	40*	2.7*
O=[N+]([O-])c1ccc(NC(=S)N/C(=N/CS(=O)(=O)c2ccccc2)c2ccccc2)cc1	-17	-17	-11	-4	-28	13*	7	1
CC(=O)Nc1cnc(-c2ccc3c(c2)OCO3)cn1	-103	-116	-42	-104	-24	2	·	·
O=C(Nc1ccccc1)N1c2ccccc2SC1c1ccco1 (stereo not drawn)	·	·	17	·	3	-8	·	·
Cc1nnc(NC(=O)C(C)Sc2nnc(CCNC(=O)c3ccccc3F)n2C)s1 (stereo not drawn)	-14	-15	-7	8	-21	13*	5	0
COc1cccc(/C=C2\CC3(OC(=O)c4ccco4)CCCN2C3)c1 (stereo not drawn)	·	·	9	·	13	·	·	·
CCCCN1/C(=C/c2ccc3ccccc3[n+]2CC)Sc2ccccc21	48	21	·	49	·	·	·	·
CNc1ncnc2c1ncn2[C@@H]1O[C@H](CO)[C@@H](O)[C@H]1O	1	-27	-41	-12	-23	77*	17*	0
COc1cccc2[nH]c3c(N4CCCC(C)C4)ncnc3c12 (stereo not drawn)	-30	-33	-17	-46	-61	84*	94*	1
COc1cc(/C=C2\SC(c3ccc(C)cc3)=NC2=O)ccc1O	9	7	-16	-9	-34	17*	5	0
CCc1ccc(OCC(=O)Nc2ccc(-c3cc4ccccc4oc3=O)c(OC)c2)cc1	-20	-17	10	-13	-21	26*	66*	0
COc1ccc(OC)c(CC(=O)Nc2cc(S(=O)(=O)N3CCCCC3)ccc2C)c1	17	-2	6	23	11	-2	·	·
COc1ccc(OC)c(-c2nnc3n2N=C(c2ccc(OC)c(OC)c2)CS3)c1	41	-45	-130	5	1	50*	34*	1.5*
CCNC(=O)CSc1nc2cc(S(=O)(=O)Nc3ccc(OC)cc3)ccc2o1	16	-12	6	0	6	0	·	·
COc1ccc(CCN2C(=O)CSC2c2ccc(OC)c(OC)c2)cc1OC (stereo not drawn)	4	3	0	10	-23	-4	·	·
SMILES	NR5A2 inv ag	SRC1 inh	NR2F2 inh	NCOA3 inh	SRC2 inh	GalR3 antagonist	GalR3 conf	HEK-CNG parental
N/C(=N\OC(=O)c1ccc2ccccc2c1)c1ccncc1	-181	-126	-48	-116	-56	-1	·	·
CN(CC(=O)Nc1cccc(F)c1)C(=O)c1cccc(S(=O)(=O)N2CCN(Cc3ccccc3)CC2)c1	15	10	26	9	13	-9	·	·
O=C(O)c1ccc(NS(=O)(=O)c2cccc(C(=O)Nc3ccccc3[N+](=O)[O-])c2)cc1	2	5	4	15	6	-4	·	·
COC(=O)[C@@]12CCCCC3=C1N(CCC3)C(=O)[C@H]2CC(=O)NCc1ccccc1	·	·	14	·	-10	·	·	·
O=C(c1ccccc1)c1sc(N2CCCCCC2)nc1-c1ccccc1	-4	-3	-11	16	19	-2	·	·
COC(=O)C1=C(C)NC2=C(C(=O)CCC2)C1c1cn(Cc2ccc(Cl)cc2Cl)nc1-c1ccccc1 (stereo not drawn)	-6	-2	9	-8	-25	37*	50*	0
Cn1cc(C(=O)N/N=C/c2c(O)ccc3ccccc23)ccc1=O	25	32	11	62*	40	-8	·	·
O=C(Nc1nc([C@@H]2O[C@H](CO)[C@@H](O)[C@H](O)[C@H]2O)cs1)NC(c1ccccc1)c1ccccc1	13	-50	-4	8	2	0	·	·

From PubChem
